Laboratory results from PubChem BioAssay (NCATS).
Records with an inconclusive call do not appear. Entries that show only a call come without a potency. Active and inactive are the calls of the source. Unless noted, the call rests on the fitted dose curve; in most records, active means well fitted curve in the direction sought with a large enough effect; inconclusive means small, poorly fitted or top-dose-only effect, or another doubt; inactive means no such curve, though single readings can be large; an effect the other way counts as inactive or inconclusive.

Key:
[1] = Validation screen for small molecules that induce genotoxicity in human embryonic kidney (HEK293T) cells expressing luciferase-tagged ELG1 (AID 493106)
How it was run: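 qHTS format; 2,000 HEK293T ELG1-luc cells/well; 23 nL compound via pin tool; 16 hr, 37 °C/5% CO2; ONE-Glo, 30 min RT; luminescence read.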

[2] = target: ATPase family AAA domain-containing protein 5 (Homo sapiens) (UniProt Q96QE3); assay: Validation screen for small molecules that inhibit ELG1-dependent DNA repair in human embryonic kidney (HEK293T) cells expressing luciferase-tagged ELG1 (AID 493107); further: nearly all actives have a fitted effect of over 70% in size; further: potency means the concentration at half of the fitted maximal effect
Sequence of ATPase family AAA domain-containing protein 5 (Homo sapiens) (Q96QE3 whole entry, looked up, the tested form may be a part): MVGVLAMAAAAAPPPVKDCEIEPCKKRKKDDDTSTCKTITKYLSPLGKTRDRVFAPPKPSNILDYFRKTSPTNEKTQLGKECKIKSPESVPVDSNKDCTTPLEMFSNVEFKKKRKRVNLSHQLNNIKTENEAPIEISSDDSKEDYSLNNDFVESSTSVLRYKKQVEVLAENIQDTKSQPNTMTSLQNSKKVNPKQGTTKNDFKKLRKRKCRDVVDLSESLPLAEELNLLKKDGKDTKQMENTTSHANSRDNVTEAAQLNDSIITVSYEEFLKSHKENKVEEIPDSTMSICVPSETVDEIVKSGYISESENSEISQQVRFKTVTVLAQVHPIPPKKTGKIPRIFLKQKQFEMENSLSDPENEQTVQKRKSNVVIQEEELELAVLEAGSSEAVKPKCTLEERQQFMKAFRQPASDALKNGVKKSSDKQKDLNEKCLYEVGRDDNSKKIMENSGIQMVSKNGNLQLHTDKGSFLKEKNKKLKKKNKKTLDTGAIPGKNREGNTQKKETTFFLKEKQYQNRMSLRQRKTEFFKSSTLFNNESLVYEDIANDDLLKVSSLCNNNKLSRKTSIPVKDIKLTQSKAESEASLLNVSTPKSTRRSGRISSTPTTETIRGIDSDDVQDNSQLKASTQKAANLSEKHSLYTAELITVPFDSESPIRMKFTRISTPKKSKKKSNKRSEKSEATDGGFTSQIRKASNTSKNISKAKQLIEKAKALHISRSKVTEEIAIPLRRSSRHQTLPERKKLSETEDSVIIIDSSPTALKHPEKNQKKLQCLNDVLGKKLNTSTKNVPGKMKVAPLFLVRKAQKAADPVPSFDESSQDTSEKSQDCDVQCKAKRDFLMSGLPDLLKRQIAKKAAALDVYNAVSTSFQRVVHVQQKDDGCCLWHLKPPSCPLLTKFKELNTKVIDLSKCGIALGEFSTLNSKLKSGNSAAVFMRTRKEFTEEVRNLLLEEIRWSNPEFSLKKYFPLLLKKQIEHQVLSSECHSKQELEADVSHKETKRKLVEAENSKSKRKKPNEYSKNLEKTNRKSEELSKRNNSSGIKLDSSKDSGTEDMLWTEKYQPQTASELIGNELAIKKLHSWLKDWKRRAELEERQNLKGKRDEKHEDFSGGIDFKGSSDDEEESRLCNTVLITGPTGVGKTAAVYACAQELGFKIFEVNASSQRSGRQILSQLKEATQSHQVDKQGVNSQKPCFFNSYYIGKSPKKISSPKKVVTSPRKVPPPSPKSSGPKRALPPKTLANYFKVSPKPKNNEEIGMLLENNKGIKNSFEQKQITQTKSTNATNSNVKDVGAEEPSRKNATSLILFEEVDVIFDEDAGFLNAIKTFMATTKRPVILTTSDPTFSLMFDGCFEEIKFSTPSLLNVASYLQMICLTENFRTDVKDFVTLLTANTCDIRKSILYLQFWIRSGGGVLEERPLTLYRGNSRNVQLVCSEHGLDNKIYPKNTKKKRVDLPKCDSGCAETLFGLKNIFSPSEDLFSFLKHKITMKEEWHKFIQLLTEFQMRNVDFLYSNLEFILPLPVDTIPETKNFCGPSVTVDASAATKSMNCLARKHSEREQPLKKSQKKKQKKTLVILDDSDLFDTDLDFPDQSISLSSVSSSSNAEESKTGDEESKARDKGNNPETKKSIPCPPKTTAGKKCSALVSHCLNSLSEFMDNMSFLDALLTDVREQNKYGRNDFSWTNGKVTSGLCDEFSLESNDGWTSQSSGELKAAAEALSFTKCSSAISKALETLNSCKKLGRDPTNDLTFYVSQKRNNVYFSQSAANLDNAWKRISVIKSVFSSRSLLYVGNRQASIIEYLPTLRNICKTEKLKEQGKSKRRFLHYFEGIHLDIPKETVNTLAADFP
How it was run: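 ELG1-luciferase HEK293T reporter; 5-fluorouridine + compound/DMSO, 16 hr, 37 °C, 5% CO2; ONE-Glo 30 min RT; luminescence read, qHTS format.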

[3] = target: Thyrotropin-releasing hormone receptor (Homo sapiens) (UniProt P34981); assay: qHTS for Small Molecule Agonists and Allosteric Enhancers of Human TRH Receptor: Validation Screen for Agonists (AID 493127;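 active means calcium activation more than 3 SD above the typical response in the agonist read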;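 further: intracellular calcium rise by fluo-8 fluorescence before TRH EC20 addition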); details: TRH receptor agonist cell assay; at 2 µM; stronger effect = higher value
Sequence of Thyrotropin-releasing hormone receptor (Homo sapiens) (P34981 whole entry, looked up): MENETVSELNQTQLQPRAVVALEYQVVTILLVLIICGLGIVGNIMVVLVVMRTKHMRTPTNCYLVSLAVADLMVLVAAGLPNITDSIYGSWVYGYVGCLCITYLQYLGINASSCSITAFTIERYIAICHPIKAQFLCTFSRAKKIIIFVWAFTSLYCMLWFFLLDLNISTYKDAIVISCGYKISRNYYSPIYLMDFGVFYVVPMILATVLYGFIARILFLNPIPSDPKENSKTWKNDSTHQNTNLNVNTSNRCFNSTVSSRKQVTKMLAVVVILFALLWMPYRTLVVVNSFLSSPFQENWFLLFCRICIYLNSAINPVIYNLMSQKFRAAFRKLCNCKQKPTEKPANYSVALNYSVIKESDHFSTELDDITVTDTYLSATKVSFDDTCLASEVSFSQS
How it was run: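 Read-out: intracellular calcium release measured kinetically by FDSS (fluo-8, ex 480/em 530 nm), 1 reading/s after a 10-cycle baseline. TRHR cells, 2000/well, cultured 18 h at 33.5C, dye-loaded at room temp. Compound-evoked positive calcium signal flags agonists.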

[4] = Nrf2 qHTS screen for inhibitors: Validation (AID 493153; active means well fitted inhibition curve with a large enough effect in the main read-out, with a control signal flat, not every such curve was filed as active); details: Potency: luciferase luminescence; viability change: measured here: cytotoxicity max response
How it was run: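 Concentration-response test in A549 ARE_Fluc reporter cells (5% FBS OPTI-MEM), compound exposure 18-24 h at 37°C, 5% CO2. Cell viability measured first by CellTiter-Fluor fluorescence; ARE-driven luciferase luminescence then measured as Nrf2 activity.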

[5] = qHTS for Inhibitors of Cell Surface uPA Generation: Validation Assay (AID 493164);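 further: RAW 264.7 macrophage cells exposed to compound for 18 h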
How it was run: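 Compounds are titrated over seven points (2.45 nM–38.3 uM final) onto pre-plated RAW 264.7 cells and incubated for 18 h. Retained intracellular ATP, measured with ATP-Lite, indicates blocked lethal factor entry.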

[6] = target: Galactokinase (Homo sapiens) (UniProt P51570); assay: qHTS Validation Assay for Inhibitors of Human Galactokinase (GALK) (AID 493189)
Sequence of Galactokinase (Homo sapiens) (P51570 whole entry, looked up): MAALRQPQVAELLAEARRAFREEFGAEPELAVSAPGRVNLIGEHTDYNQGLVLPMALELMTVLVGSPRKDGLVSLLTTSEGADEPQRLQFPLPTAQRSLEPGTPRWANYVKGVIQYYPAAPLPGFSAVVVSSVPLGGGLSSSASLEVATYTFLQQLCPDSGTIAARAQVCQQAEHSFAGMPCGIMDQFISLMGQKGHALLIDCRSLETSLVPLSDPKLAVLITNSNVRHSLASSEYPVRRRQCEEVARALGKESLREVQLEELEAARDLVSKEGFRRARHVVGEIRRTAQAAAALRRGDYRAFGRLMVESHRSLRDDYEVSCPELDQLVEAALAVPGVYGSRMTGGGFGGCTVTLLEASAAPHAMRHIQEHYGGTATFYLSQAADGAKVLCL
How it was run: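 5 nM GALK / 100 uM galactose / 35 uM ATP, 20 mM HEPES pH8.0, 5 mM MgCl2, 60 mM NaCl, 1 mM DTT, 0.01% BSA (final). RT 1 h; Kinase-Glo Plus luminescence.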

[7] = Validation screen for small molecules that induce DNA re-replication in SW480 colon adenocarcinoma cells (AID 504364)
How it was run: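 Read-out: total Hoechst intensity of nuclei by fluorescence scanning imager; hits raise the fraction of nuclei with elevated DNA content. Cells received compound for 48 hr at 37 C before a 40 min stain.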

[8] = target: Phosphoglycerate kinase, glycosomal (Trypanosoma brucei brucei) (UniProt P07378); assay: qHTS Validation Assay to Find Inhibitors of Phosphoglycerate Kinase (AID 504547)
Sequence of Phosphoglycerate kinase, glycosomal (Trypanosoma brucei brucei) (P07378 whole entry, looked up): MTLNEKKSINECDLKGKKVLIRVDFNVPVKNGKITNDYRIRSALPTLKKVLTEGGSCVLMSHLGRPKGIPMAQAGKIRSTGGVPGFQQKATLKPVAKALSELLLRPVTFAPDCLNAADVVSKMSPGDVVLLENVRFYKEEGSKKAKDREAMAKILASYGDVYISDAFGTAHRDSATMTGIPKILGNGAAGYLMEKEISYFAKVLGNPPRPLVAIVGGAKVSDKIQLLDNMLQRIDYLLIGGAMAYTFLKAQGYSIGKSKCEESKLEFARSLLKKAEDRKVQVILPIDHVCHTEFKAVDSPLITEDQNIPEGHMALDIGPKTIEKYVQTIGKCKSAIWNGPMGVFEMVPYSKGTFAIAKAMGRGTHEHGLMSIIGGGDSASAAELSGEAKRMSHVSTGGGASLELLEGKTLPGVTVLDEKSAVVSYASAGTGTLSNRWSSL
How it was run: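 Compounds are pinned into the substrate/PGK mixture, and GAPDH (100nM final) is added to start the reaction by producing 1,3-BPG. After 60 minutes at room temperature, Kinase-Glo Plus is added and luminescence is measured 10 minutes later.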

[9] = target: phosphoglycerate mutase (Leishmania major) (UniProt Q4Q090); assay: qHTS Validation Assay to Find Inhibitors of Phosphoglycerate Mutase (AID 504548);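 further: end-point luminescence from Kinase-GloPlus after the PGAM reaction; series mostly up to about 58 µM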
Sequence of phosphoglycerate mutase (Leishmania major) (Q4Q090 1-553): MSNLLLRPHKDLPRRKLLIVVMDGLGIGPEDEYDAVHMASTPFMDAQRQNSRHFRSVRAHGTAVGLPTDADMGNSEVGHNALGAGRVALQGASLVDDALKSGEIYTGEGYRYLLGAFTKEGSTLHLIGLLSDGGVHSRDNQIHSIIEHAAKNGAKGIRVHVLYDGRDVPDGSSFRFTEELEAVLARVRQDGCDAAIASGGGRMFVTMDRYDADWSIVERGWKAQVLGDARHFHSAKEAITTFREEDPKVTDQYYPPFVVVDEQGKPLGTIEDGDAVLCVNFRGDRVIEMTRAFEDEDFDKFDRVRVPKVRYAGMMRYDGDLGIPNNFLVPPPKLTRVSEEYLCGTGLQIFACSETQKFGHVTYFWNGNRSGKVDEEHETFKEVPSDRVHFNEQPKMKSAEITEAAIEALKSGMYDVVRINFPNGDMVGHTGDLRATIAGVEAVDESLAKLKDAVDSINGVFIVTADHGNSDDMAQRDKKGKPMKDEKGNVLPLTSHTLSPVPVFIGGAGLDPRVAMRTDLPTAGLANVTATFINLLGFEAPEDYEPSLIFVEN
How it was run: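 Inhibition of L. major PGAM was assessed by Kinase-GloPlus luminescence following a 45-minute room-temperature reaction with enzyme at 1.25nM final.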

[10] = target: Ubiquitin carboxyl-terminal hydrolase 1 (Homo sapiens) (UniProt O94782); assay: Inhibitors of USP1/UAF1: Pilot qHTS (AID 504865);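 further: rhodamine fluorescence freed from ubiquitin-rhodamine substrate followed over time; top concentration of the series differs between compounds; nearly all actives have a fitted effect of over 35% in size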
Sequence of Ubiquitin carboxyl-terminal hydrolase 1 (Homo sapiens) (O94782 whole entry, looked up): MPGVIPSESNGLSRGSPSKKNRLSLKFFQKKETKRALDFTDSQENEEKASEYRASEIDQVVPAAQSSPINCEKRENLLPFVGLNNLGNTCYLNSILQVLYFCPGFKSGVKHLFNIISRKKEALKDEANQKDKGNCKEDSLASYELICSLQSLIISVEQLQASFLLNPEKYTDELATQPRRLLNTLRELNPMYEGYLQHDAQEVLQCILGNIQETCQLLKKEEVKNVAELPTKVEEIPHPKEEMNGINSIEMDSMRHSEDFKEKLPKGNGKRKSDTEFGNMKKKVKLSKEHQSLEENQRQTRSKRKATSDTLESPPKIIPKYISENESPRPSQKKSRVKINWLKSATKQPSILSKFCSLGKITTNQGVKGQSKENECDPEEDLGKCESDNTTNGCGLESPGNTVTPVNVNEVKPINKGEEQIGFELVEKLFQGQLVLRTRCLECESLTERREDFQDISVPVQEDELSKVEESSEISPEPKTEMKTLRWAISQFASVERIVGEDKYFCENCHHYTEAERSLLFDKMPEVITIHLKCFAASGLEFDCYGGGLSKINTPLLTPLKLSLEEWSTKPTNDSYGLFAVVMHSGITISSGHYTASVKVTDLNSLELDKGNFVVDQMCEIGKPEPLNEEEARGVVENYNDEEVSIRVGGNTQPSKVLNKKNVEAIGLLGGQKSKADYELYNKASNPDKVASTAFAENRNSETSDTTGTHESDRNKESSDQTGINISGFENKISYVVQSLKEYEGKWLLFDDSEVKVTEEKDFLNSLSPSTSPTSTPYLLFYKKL
How it was run: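 In 50mM HEPES pH 7.8 containing 0.5mM EDTA, 1mM TCEP, 0.1 mg/ml BSA and 0.01% Tween-20, 1nM USP1/UAF1 is exposed to compound for 15 min, then Ub-Rho (150nM final) is added and fluorescence is read over time.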

[11] = qHTS for Inhibitors of ATXN expression: Validation of Cytotoxic Assay (AID 588349)
How it was run: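 Cytotoxicity counter-screen: HEK293 cells exposed to compound titrations, 72 hr, 37 degrees C. Read-out is intracellular ATP (CellTiter Glo luminescence) as a viability measure.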

[12] = qHTS for Inhibitors of ATXN expression: Validation (AID 588378); further: series mostly up to about 57 µM; nearly all actives have a fitted effect of over 75% in size
How it was run: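 Compounds were pinned onto attached HEK293 cells carrying an ATXN2-firefly luciferase construct and incubated 24 hrs at 37 degrees C. Each well then received a fluorescent viability reagent followed by luciferase substrate for end-point luminescence.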

[13] = target: Peptidyl-prolyl cis-trans isomerase NIMA-interacting 1 (Homo sapiens) (UniProt Q13526); assay: qHTS Validation Assay to Find Inhibitors of Pin1 (AID 504536; active means well fitted inhibition curve with a large enough effect in the polarisation, with a control signal flat, not every such curve was filed as active; the % refers to the polarisation)
Sequence of Peptidyl-prolyl cis-trans isomerase NIMA-interacting 1 (Homo sapiens) (Q13526 whole entry, looked up): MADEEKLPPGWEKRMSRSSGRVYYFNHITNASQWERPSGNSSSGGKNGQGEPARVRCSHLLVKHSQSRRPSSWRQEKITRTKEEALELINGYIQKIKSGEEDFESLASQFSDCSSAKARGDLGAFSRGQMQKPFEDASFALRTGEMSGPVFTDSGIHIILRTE
How it was run: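 Fluorescence polarization competition: compounds (titration) displace HiFluor-488-labeled Pin1-1b peptide from Pin1 (0.3 uM final) in pH 7.5 HEPES buffer with DTT, 10 min at room temperature; %Activity normalized to no-enzyme wells, curves fitted.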

[14] = target: Estrogen receptor (Homo sapiens) (UniProt P03372); assay: qHTS assay for small molecule antagonists of estrogen receptor alpha signaling (AID 588513; active means well fitted curve in the direction sought with a large enough effect in the signal ratio, with a control signal flat, not every such curve was filed as active; the % refers to the signal ratio)
How it was run: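 Fluorescence from CCF4 substrate after 2 h at room temperature gave reporter activity; cells had been exposed to compound and 0.5nM 17-beta-estradiol for 18 h at 37 C. Hill-equation fitting yielded IC50 and maximal response.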

[15] = target: Estrogen receptor (Homo sapiens) (UniProt P03372); assay: qHTS assay for small molecule agonists of estrogen receptor alpha signaling (AID 588514; calls by dose curve; further: nearly all actives have a fitted effect of over 70% in size)
How it was run: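 Read-out: CCF4 fluorescence from a beta-lactamase reporter in ER-alpha-UAS-bla HEK 293 cells after 18 hrs of compound exposure at 37 C. Normalized to 20 nM 17-beta-estradiol (100%) and DMSO (0%).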

[16] = target: DNA dC->dU-editing enzyme APOBEC-3G (Homo sapiens) (UniProt Q9HC16); assay: qHTS for inhibitors of Vif-A3G interactions: Validation (AID 588379)
Sequence of DNA dC->dU-editing enzyme APOBEC-3G (Homo sapiens) (Q9HC16 whole entry, looked up): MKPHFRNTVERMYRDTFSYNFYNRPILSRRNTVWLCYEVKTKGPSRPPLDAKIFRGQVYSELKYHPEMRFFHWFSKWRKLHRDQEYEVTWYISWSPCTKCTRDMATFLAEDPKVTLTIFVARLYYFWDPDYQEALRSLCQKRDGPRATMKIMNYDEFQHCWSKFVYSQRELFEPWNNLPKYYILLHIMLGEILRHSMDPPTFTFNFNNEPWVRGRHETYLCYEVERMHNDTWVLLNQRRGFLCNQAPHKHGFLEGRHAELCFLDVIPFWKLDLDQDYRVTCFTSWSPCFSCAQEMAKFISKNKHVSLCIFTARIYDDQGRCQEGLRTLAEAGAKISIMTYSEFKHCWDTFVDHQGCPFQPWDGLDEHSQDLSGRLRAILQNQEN
How it was run: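 Yellow fluorescence (Ex 488, Em 500-530) of Vif-coexpressing HeLa A3G-eYFP cells, scanned by Acumen cytometer, reports blocked A3G degradation. Cells plated at 700/well overnight at 37 deg C before compound addition, then a further overnight compound incubation at 37 deg C.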

| Structure (SMILES) | Potency [1] | Potency [2] | activation [3] | Potency [4] | viability change [4] | outcome [5] | outcome [6] | outcome [7] | outcome [8] | outcome [9] | Potency [10] | Potency [11] | Potency [12] | outcome [13] | outcome [14] | Potency [15] | outcome [16] |
| --- | --- | --- | --- | --- | --- | --- | --- | --- | --- | --- | --- | --- | --- | --- | --- | --- | --- |
| CO[C@@]1(NC(=O)CSCC#N)C(=O)N2C(C(=O)O)=C(CSc3nnnn3C)CS[C@@H]21 | inactive | inactive | 1.44% (inactive) | inactive | 1.13% | inactive | inactive | inactive | inactive | inactive | inactive | inactive | inactive |  |  |  |  |
| NC(=O)N1c2ccccc2C=Cc2ccccc21 | inactive | inactive | 0.625% (inactive) | inactive | -0.0645% | inactive | inactive | inactive | inactive | inactive | inactive | inactive | inactive | inactive | inactive | inactive |  |
| c1ccc2c(c1)CCCC2C1=NCCN1 (stereo not drawn) | inactive | inactive | 1.25% (inactive) | inactive | -0.882% | inactive | inactive | inactive | inactive | inactive | inactive | inactive | inactive | inactive |  |  |  |
| CNCCC(Oc1ccccc1OC)c1ccccc1 (stereo not drawn) | inactive | inactive | 2.38% (inactive) | inactive | 4.36% | inactive | inactive | inactive | inactive | inactive | inactive | inactive |  |  |  |  |  |
| O=C(O)CCCCCCCC(=O)O | inactive | inactive | -3.19% (inactive) | inactive | 9.01% | inactive | inactive | inactive | inactive | inactive | inactive | inactive | inactive | inactive |  |  |  |
| COCCOC(=O)C1=C(C)NC(C)=C(C(=O)OC(C)C)C1c1cccc([N+](=O)[O-])c1 (stereo not drawn) | inactive | 11.6 µM (active) | -5.81% (inactive) | inactive | 0.126% | inactive | inactive | inactive | inactive | inactive | inactive |  | inactive |  |  |  |  |
| N[C@@H](COP(=O)(O)O)C(=O)O | inactive | inactive | 1% (inactive) | inactive | 6.46% | inactive |  | inactive | inactive | inactive | inactive | inactive | inactive | inactive |  |  | inactive |
| CCCN1C[C@H](CSC)C[C@@H]2c3cccc4[nH]cc(c34)C[C@H]21 | inactive | inactive | 1.44% (inactive) | inactive | 2.56% | inactive | inactive | inactive | inactive | inactive | inactive | inactive | inactive |  |  |  | inactive |
| CCn1cc(C(=O)O)c(=O)c2cc3c(cc21)OCO3 | inactive | inactive | -0.375% (inactive) | inactive | -3.79% | inactive | inactive | inactive | inactive | inactive | inactive | inactive | inactive | inactive |  |  |  |
